# NPC1 promoter act = activators of NPC1 promoter; Huh7 NPC1 promoter luciferase reporter, 24 h; Potency, µM (doses to about 9.22 µM), for inactives: at the top dose activation, actives largely listed as activators; 2.4% of 320,000 active; AID 485313; further: % of control where 0% means no effect; nearly all actives have a fitted effect of over 60% in size
#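 Readout is luciferase luminescence, reflecting NPC1 promoter activation in stably transfected Huh7 cells after 24 h compound exposure at 37 °C in reduced-serum medium with 10% FBS.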
# ELG1 genotoxic = genotoxicity induction in ELG1-luciferase HEK293T cells; HEK293T ELG1-luciferase reporter, luminescence, 16 h; Potency, µM (doses to about 46 µM), for the others: at the top dose activity change, positive = activation, hits mostly activators; 1.3% of 330,000 active; AID 504466; further: % of control where 0% means no effect; nearly all actives have a fitted effect of over 60% in size
#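 Genotoxicity was scored as increased ELG1-luciferase reporter signal, measured by ONE-Glo luminescence (30 min, room temperature). Compound or vehicle exposure of the HEK293T reporter cells lasted 16 hr at 37°C.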
# SMN2 splice up = enhancers of SMN2 splice variant expression; HEK293 SMN2-luciferase splicing reporter, luminescence, 30-36 h; Potency, µM (series often up to 46.1 µM), inactives show at the top dose activity change, positive = activation, usual class: activators; 2.8% of 210,000 active; AID 1458; further: % of control where 0% means no effect; nearly all actives have a fitted effect of over 55% in size
#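 HEK293 cells carry an SMN2 […]–luciferase reporter in which exon 7 inclusion puts luciferase in frame. Cells were plated 10-12 h before compound addition, then incubated 30-36 h at 37C. ONE-Glo luminescence was read; sodium butyrate at 4.5 mM final served as control.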
# FLuc modulator = firefly luciferase modulation, counter-screen for miR-21 project; P08659; purified FLuc, Km substrates, luminescence inhibition; Potency, µM (titrated, usually from 57.5 µM), for the others: at the highest dose activity change, negative = inhibition, most hits filed as inhibitors; 6.9% of 360,000 active; AID 588342;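 further: plate controls were vehicle for no effect and reference inhibitor for full effect; nearly all actives have a fitted effect of over 55% in size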
# Target sequence (P08659 whole entry, looked up): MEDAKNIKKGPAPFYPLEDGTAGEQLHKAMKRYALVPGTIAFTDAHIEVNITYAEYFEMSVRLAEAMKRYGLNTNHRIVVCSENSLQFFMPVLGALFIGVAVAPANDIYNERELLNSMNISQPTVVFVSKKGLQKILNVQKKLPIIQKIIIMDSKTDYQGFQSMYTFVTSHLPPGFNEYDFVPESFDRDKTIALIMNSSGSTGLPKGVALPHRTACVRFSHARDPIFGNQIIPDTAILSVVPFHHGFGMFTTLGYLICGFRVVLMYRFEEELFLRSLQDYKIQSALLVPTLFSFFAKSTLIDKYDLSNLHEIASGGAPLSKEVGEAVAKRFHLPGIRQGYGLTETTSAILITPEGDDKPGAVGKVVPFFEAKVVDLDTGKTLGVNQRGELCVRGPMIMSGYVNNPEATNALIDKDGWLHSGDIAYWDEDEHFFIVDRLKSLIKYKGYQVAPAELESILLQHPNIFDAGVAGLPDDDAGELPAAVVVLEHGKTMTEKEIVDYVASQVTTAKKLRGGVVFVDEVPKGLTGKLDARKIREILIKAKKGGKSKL
#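 Biochemical qHTS of compounds, final roughly 60 µM downward over six points, against 10 nM purified firefly luciferase using Km concentrations of substrates (10 uM D-luciferin, 10 uM ATP) in Tris acetate pH 7.5 buffer; luminescence output.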
# Rab9 promoter act = activators of Rab9 promoter; Huh7 Rab9 promoter-luciferase reporter, luminescence, 24 h; Potency, µM (titrated, usually from 9.22 µM), for the others: at the highest dose activation, negative = inhibition, actives largely listed as activators; 2.8% of 320,000 active; AID 485297; further: % of control where 0% means no effect; nearly all actives have a fitted effect of over 60% in size
#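 Using Huh7 cells stably transfected with Rab9 promoter–luciferase, compounds were incubated 24 h at 37 °C, 5% CO2; luciferase luminescence was read 10 min after reagent addition.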
# An asterisk follows results filed as active; ? = inconclusive; · = no result given; [ ] = remark or other dose. Only some compounds are listed: those with a hit (about 7.4% of all), similar ones and a draw of the others. The call rests on the fitted dose curve; in most records, active means well fitted curve in the direction sought with a large enough effect; inconclusive means small, poorly fitted or top-dose-only effect, or another doubt; inactive means no such curve, though single readings can be large; an effect the other way counts as inactive or inconclusive. Potency means the concentration at half of the fitted maximal effect.
SMILES,NPC1 promoter act,ELG1 genotoxic,SMN2 splice up,FLuc modulator,Rab9 promoter act
Cc1cc(C(=O)CSc2nnc(-c3cccs3)o2)c(C)n1-c1ccccc1,-5%,-6%,-42%,6.7µM*,-12%
COc1ccc(S(=O)(=O)Nc2cccc(-c3ccc(N4CCCC4)nn3)c2)cc1F,·,·,·,13µM*,·
O=C(Nc1ccc2oc(-c3cccnc3)nc2c1)c1cccnc1,12%,3%,-10%,?,17%
Cc1ccccc1C=O,-1%,2%,0%,0%,-1%
COC(=O)[C@H]1O[C@@H](c2cc(OC)c(C)c(OC)c2OCc2ccccc2)[C@H](C)[C@H]2O[C@@]12C,·,·,4%,·,·
O=C(c1cc2cc([N+](=O)[O-])ccc2oc1=O)N1CCOCC1,-32%,-3%,·,2.4µM*,-33%
Cc1ccc2nc(-c3ccc(NC(=O)COc4ccccc4)cc3)sc2c1,·,·,1.3µM*,3µM*,·
CCOc1ccc(S(=O)(=O)c2cc3cccc(OCC)c3oc2=O)cc1,·,·,7%,6%,·
CCOc1ccc(-c2nc(CSc3nnc(N)s3)cs2)cc1,?,5µM*,?,1.9µM*,?
COc1ccc(CNC(=O)c2ccc(N3CCOCC3)c([N+](=O)[O-])c2)cc1,-1%,1%,-14%,-4%,5%
CCOc1ccc(OCC)c(S(=O)(=O)N2CCN(c3cccc(C)c3C)CC2)c1,·,·,-30%,2%,·
COc1cc(/C=N/NC(=S)N/N=C/c2cc(OC)c(OC)c(OC)c2)cc(OC)c1OC,25%,?,4.5µM*,0.21µM*,20%
CN(C)/C=N/c1c(C#N)cnn1-c1ccccc1,0%,0%,-3%,1%,-19%
Cc1nn(-c2ccccc2)c(Cl)c1/C=N/NC(=O)c1[nH]ncc1Br,0.32µM*,1.5µM*,·,0.6µM*,0.4µM*
CCC(C)c1ccc(OCc2ccc(C(=O)OC)o2)cc1 (stereo not drawn),0.63µM*,?,·,?,0.5µM*
O=C(c1ccccc1)c1ccc(OC(=O)N2CCOCC2)cc1,13%,3%,-16%,-14%,16%
Cc1c(C(=O)NC(=S)NCC(C)C)oc2ccccc12,2.8µM*,?,13µM*,3µM*,?
COC(=O)[C@@]1(Cc2ccc(OC)cc2)[C@H]2c3cc(C(=O)N4CCCC4)n(CCc4c[nH]c5ccc(OC)cc45)c3C[C@H]2CN1C(=O)c1ccccc1,·,·,9%,·,·
COc1ccc(S(=O)(=O)N/N=C(/C)c2ccco2)cc1,?,?,·,17µM*,2.5µM*
Nc1cc(N)nc(SCc2ccccc2)n1,?,?,11µM*,19µM*,2.8µM*
Cc1nn(-c2ccccc2)c(/N=C/c2ccc(O)cc2)c1-c1ccccc1,?,14%,18µM*,-5%,?
O=C(O)c1ccc(N/N=C/c2cc3c(cc2[N+](=O)[O-])OCO3)cc1,-2%,-20%,-26%,?,6%
O=C(COC(=O)COc1ccccc1[N+](=O)[O-])NCc1ccc2c(c1)OCO2,·,-1%,·,·,·
O=C(Nc1ccc2c(c1)OCO2)Nc1ccc2c(c1)OCO2,1.4µM*,?,7.9µM*,?,1.8µM*
COCCCC1CCN(C(=O)c2cc(COc3cc(C)ccc3C)on2)CC1,2.5µM*,?,·,12µM*,3.5µM*
SMILES,NPC1 promoter act,ELG1 genotoxic,SMN2 splice up,FLuc modulator,Rab9 promoter act
Cc1ccc(NC(=O)Cn2c(-c3nonc3N)nc3ccccc32)cc1Cl,·,·,-4%,-2%,·
O=C(N/N=C/C(Cl)=C/c1ccccc1)c1ccccn1,4µM*,?,13µM*,4.8µM*,1.8µM*
CC1CCCCN1C(=O)COC(=O)Cc1c[nH]c2ccccc12 (stereo not drawn),·,0%,·,·,·
O=C(CNS(=O)(=O)c1cccc(Cl)c1)Nc1ccc(-c2nc3ccccc3s2)cc1,?,8.2µM*,4.5µM*,15µM*,1.6µM*
Cc1nn(-c2ccccc2)c(C)c1C(=O)OCC(=O)Nc1ccccc1F,4µM*,?,·,4.8µM*,2.2µM*
CCc1ccc(CNC(=O)c2cnc(N3CCCCC3)c3ccccc23)cc1,·,·,·,-13%,·
CC(=O)c1ccc(NC(=S)N2CCCC(CO)C2)cc1 (stereo not drawn),?,?,16µM*,8.5µM*,?
COc1ccccc1CNC(=O)C(=O)c1cn(CC(=O)N2CCCC2)c2ccccc12,17%,3%,·,?,6%
CCCOc1ccc(-c2cnc(N)s2)cc1,?,?,18µM*,11µM*,3.2µM*
COc1ccccc1CCNC(=O)Cc1ccc(NC(=O)N2CCSc3ncccc32)cc1,·,·,·,-14%,·
